The text below walks through data of ChEMBL document CHEMBL5724796, “Tm Shift (DSF) assay results for EUbOPEN Chemogenomics Library” (2024).

What all share (conditions): Compound concentration 20.0 uM
Test [1] concerns the target Tyrosine-protein kinase ABL1 (Homo sapiens) (UniProt P00519).
Test [2] addresses Bromodomain-containing protein 4 (Homo sapiens) (UniProt O60885).
In test [3] the target is Cyclin-dependent kinase 2 (Homo sapiens) (UniProt P24941).
Test [4] has as its target Casein kinase I isoform delta (Homo sapiens) (UniProt P48730).
Test [5] concerns the target Glycogen synthase kinase-3 beta (Homo sapiens) (UniProt P49841).
Test [6] deals with Mitogen-activated protein kinase 1 (Homo sapiens) (UniProt P28482).
Sequence of Mitogen-activated protein kinase 1 (Homo sapiens) (P28482 whole entry): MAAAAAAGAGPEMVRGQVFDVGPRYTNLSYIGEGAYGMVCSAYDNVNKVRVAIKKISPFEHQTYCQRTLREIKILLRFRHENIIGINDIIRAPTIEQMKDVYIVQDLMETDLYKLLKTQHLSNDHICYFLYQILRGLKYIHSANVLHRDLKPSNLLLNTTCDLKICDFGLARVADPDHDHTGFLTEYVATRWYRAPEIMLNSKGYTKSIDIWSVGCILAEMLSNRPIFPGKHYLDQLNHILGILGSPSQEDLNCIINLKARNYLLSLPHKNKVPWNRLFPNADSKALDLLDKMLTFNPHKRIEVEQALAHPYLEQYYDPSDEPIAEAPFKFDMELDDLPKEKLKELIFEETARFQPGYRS
The target in test [7] is T1, Aurora kinase A (Homo sapiens) (UniProt O14965).
T1 sequence (whole entry): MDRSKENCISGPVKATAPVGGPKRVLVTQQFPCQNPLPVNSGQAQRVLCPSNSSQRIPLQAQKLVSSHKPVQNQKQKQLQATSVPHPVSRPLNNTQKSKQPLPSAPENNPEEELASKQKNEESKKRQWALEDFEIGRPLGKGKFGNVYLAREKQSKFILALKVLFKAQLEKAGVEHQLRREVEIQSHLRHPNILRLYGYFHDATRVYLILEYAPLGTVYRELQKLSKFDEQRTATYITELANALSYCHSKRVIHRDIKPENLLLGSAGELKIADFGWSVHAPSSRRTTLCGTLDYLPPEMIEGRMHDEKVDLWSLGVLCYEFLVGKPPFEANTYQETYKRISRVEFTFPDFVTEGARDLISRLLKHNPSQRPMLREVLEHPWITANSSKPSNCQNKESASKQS

Test [8] has as its target T2, Transcription intermediary factor 1-alpha (Homo sapiens) (UniProt O15164).
T2 sequence (whole entry): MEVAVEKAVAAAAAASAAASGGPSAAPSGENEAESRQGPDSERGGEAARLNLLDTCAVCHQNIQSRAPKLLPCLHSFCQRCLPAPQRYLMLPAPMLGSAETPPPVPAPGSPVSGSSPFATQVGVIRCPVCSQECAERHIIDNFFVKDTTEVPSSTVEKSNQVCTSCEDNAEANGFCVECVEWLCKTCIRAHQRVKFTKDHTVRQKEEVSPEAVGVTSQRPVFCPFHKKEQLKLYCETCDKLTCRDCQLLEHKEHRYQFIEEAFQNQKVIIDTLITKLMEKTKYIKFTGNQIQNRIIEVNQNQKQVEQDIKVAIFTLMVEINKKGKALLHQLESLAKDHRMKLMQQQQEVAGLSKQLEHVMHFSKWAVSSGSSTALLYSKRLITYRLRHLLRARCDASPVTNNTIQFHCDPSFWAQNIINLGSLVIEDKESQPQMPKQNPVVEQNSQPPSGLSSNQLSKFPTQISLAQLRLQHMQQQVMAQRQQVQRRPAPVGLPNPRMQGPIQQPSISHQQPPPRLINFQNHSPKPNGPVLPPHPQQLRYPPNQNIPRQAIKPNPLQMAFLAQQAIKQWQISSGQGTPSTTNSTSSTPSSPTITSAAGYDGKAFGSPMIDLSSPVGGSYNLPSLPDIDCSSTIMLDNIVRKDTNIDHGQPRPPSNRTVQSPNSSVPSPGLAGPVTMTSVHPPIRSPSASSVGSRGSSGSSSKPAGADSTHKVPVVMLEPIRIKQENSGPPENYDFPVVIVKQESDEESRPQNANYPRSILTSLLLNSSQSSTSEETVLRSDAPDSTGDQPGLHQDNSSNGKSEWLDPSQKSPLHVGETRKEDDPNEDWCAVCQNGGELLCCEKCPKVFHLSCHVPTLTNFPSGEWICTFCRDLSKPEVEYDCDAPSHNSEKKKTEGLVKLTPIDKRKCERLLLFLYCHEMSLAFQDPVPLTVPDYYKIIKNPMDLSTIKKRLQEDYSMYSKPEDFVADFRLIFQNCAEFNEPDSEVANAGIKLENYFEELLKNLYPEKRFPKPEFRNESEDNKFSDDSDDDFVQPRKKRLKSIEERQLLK

Residues, ends and D or L forms follow the SMILES beside them. *: point of attachment. Cbz = O=C(OCc1ccccc1)*; CH2F = FC*

Sequence of Glycogen synthase kinase-3 beta (Homo sapiens) (P49841 whole entry, looked up): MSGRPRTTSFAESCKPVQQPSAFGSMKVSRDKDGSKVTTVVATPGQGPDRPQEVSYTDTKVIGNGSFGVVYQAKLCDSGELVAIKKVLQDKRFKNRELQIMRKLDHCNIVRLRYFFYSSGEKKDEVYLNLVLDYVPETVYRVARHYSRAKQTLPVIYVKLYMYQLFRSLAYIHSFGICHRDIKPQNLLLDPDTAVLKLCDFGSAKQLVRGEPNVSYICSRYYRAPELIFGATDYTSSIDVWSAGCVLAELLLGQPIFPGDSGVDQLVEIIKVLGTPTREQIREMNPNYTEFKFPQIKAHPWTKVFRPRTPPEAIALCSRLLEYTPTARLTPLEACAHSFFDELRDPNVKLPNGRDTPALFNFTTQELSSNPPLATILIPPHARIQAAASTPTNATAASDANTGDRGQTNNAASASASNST
Sequence of Casein kinase I isoform delta (Homo sapiens) (P48730 whole entry, looked up, canonical isoform): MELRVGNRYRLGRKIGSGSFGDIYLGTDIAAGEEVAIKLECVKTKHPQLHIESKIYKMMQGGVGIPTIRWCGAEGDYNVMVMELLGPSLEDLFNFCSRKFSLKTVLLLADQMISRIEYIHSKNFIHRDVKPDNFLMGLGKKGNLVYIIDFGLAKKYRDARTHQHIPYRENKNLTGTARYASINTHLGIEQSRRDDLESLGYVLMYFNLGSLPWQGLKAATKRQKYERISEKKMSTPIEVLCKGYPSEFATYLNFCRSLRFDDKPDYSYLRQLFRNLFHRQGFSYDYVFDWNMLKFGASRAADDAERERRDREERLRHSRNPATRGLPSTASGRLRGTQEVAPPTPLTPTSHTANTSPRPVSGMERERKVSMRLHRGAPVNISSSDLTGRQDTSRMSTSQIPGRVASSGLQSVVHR
Sequence of Tyrosine-protein kinase ABL1 (Homo sapiens) (P00519 whole entry): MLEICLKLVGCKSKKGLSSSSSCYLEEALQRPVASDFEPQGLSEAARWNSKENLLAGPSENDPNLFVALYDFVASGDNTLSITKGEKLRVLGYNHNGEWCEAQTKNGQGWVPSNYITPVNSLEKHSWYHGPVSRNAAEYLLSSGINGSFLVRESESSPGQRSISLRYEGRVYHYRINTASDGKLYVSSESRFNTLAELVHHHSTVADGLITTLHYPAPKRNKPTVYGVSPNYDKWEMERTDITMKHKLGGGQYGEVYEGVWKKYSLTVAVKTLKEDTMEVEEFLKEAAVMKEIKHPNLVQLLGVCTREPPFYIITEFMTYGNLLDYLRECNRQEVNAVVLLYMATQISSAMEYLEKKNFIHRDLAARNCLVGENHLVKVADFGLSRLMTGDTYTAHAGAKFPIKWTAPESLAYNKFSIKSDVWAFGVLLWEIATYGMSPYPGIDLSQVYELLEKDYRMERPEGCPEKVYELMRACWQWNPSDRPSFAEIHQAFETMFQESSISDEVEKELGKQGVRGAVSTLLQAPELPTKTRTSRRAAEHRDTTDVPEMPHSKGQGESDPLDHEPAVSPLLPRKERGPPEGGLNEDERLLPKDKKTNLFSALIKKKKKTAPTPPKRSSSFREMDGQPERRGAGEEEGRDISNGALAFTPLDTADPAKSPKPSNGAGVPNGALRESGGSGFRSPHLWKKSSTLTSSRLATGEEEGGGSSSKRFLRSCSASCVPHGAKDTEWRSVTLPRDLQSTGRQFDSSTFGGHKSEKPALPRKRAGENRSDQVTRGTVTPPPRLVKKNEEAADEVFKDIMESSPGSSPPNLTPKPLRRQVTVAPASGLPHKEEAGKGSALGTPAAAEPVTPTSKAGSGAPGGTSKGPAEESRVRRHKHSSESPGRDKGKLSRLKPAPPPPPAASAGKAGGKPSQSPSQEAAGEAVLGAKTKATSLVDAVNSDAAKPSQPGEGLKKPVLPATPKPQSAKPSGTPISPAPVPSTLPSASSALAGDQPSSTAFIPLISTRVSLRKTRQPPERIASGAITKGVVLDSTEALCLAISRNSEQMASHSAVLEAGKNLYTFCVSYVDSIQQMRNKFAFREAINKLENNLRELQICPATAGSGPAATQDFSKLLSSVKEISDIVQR

For the compound `N#Cc1cc(F)cc(Oc2ccc3c(c2C(F)F)[C@@H](O)C(F)(F)S3(=O)=O)c1`, the ΔTm – broadly, the change in melting temperature against a reference sample – in test [1] was 0.45 °C; in test [2], -2.84 °C; in test [3], -0.03 °C; in test [4] it was -0.34 °C; in test [5] it was 0.02 °C; in test [6], 0.16 °C. Moreover, the ΔTm in test [7] was -2.42 °C; in test [8], -0.94 °C.
`Cc1ncsc1-c1ccc(CNC(=O)[C@@H]2C[C@@H](O)CN2C(=O)[C@@H](NC(=O)COCCOCCOc2ccc(-c3ccc4ncnc(Nc5ccc(OCc6cccc(F)c6)c(Cl)c5)c4c3)cc2)C(C)(C)C)cc1`: the ΔTm in test [1] was 2.92 °C; in test [2], 5.48 °C; in test [3] it was 5.97 °C; in test [4] it was -3.34 °C; in test [5], 9.57 °C; in test [6], -2.89 °C. The ΔTm in test [7] is 7.09 °C; in test [8], 10.8 °C.
Consider `CN1CCN(c2nc(-c3ccc(C(=O)NC4(C(=O)NCC#N)CCCCC4)cc3)cs2)CC1`, for which the shift in melting temperature (ΔTm) is 0.26 °C in test [1]; -0.96 °C in test [2]; 0.12 °C in test [3]; -0.06 °C in test [4]; -0.33 °C in test [5]; -1.88 °C in test [6]. In addition, the ΔTm in test [7] is -0.41 °C; in test [8], -0.66 °C.
As to `COc1ccc(OC)c(-c2nnc3n2N=C(c2ccc(OC)c(OC)c2)CS3)c1`, the ΔTm was 0.21 °C in test [1]; 2.23 °C in test [2]; -0.04 °C in test [3]; -0.07 °C in test [4]; -1.12 °C in test [5]; 0.55 °C in test [6]. In addition, the results for the ΔTm in test [7] and in test [8] were -1.28 °C and 1.86 °C, respectively.
Take `CC1(C)CC[C@]2(C(=O)O)CC[C@]3(C)C(=CC[C@@H]4[C@@]5(C)C=C(O)C(=O)C(C)(C)[C@@H]5CC[C@]43C)[C@@H]2C1`: the ΔTm in test [1] was 0.5 °C; in test [2] it was -3.51 °C; in test [3] it was -0.16 °C; in test [4] it was -1.03 °C; in test [5], -1.79 °C; in test [6] it was -3.78 °C. Further, the shift in melting temperature (ΔTm) is -4.25 °C in test [7] and 0.88 °C in test [8].
Take `O=C(NCC1(c2nc(-c3ccccc3)cs2)CCOCC1)c1cccc(-c2noc(C(F)(F)F)n2)c1`: the ΔTm in test [1] is 0 °C; in test [2], -2.25 °C; in test [3] it was 0.39 °C; in test [4] it was 0.15 °C; in test [5], -0.34 °C; in test [6] it was -4.88 °C. For the same compound, the thermal shift (ΔTm) in test [7] was -0.64 °C; in test [8], -1.09 °C.
As to `Cn1c(NCCN(CCO)CCCc2ccc([N+](=O)[O-])cc2)cc(=O)n(C)c1=O`, the ΔTm in test [1] was -0.01 °C; in test [2], 0.07 °C; in test [3], 0.08 °C; in test [4], -0.29 °C; in test [5] it was -0.66 °C; in test [6], 0.09 °C. For the same compound, the values for the ΔTm in test [7] and in test [8] were -1.33 °C and 0.26 °C, respectively.
As to `O=C(NC(Cc1ccccc1)C(=O)NC(Cc1ccccc1)C(=O)CF)OCc1ccccc1` (stereo not drawn) (Cbz-Phe-Phe-CH2F; configuration not given here), the ΔTm in test [1] is 0.45 °C; in test [2] it was -0.83 °C; in test [3], 0.11 °C; in test [4], -0.3 °C; in test [5], 0.04 °C; in test [6] it was 0.22 °C. In addition, the ΔTm in test [7] was -2.32 °C; in test [8] it was 1.22 °C.
Regarding `Nc1ncnc2c1c(I)cn2[C@@H]1O[C@H](CO)[C@@H](O)[C@H]1O`, the ΔTm was 2.62 °C in test [1]; -1.63 °C in test [2]; 5.37 °C in test [3]; 6.51 °C in test [4]; 3.65 °C in test [5]; 1.9 °C in test [6]. The values for the ΔTm in test [7] and in test [8] were 1.18 °C and 0.89 °C, respectively.
Regarding `N[C@@H](CC(=O)N1CCN(C(c2ccc(F)cc2)c2ccc(F)cc2)CC1)C(=O)N1Cc2ccccc2C1`, the ΔTm was -0.03 °C in test [1]; 0.11 °C in test [2]; -3.61 °C in test [3]; -0.26 °C in test [4]; 0 °C in test [5]; 0 °C in test [6]. Moreover, the ΔTm is 0 °C in test [7] and -6.21 °C in test [8].
Consider `O=[N+]([O-])c1c(Nc2cc(F)cc(Cl)c2)ccc2nonc12`, for which the ΔTm in test [1] was 0.44 °C; in test [2] it was -2.93 °C; in test [3], 0.03 °C; in test [4], -0.44 °C; in test [5], -0.33 °C; in test [6], 0.07 °C. Further, the ΔTm in test [7] is -2.49 °C; in test [8] it was -0.26 °C.
Regarding `CCN(CCN(C)C)C(=O)CNCc1cc(C(N)=O)ccn1`, the ΔTm in test [1] is 0.33 °C; in test [2], -1.29 °C; in test [3] it was 0.23 °C; in test [4], -0.08 °C; in test [5], 0.25 °C; in test [6], -0.01 °C. Also, the shift in melting temperature (ΔTm) in test [7] is -1.34 °C; in test [8] it was -0.57 °C.
